Active and inactive are the calls of the source.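 Rule for the calls, unless noted: active = compounds whose cell count with miR-34 switched on is under 0.7 times the count with it off; inactive = the rest.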
Tests used:
[1] = system: Hepatitis C virus NS3 helicase; assay: HCV NS3 helicase inhibitors, primary screen, biochemical, fluorescence polarization, LOPAC1280 library (AID 687035; in the data active = inhibition above about 37%); conditions: Purified HCV NS3 helicase, Cy5-dT15 ssDNA binding fluorescence polarization; stronger effect = higher value; concentration not given here
[2] = Cy5 fluorescence quenching or enhancement artefacts, artefact control for HCV NS3 helicase inhibitor project, biochemical, LOPAC1280 (AID 687037; call rule not given here); conditions: Cy5-DNA-NS3h complex fluorescence interference counterscreen
[3] = sensitizers of A549 cells to miR-34 induction, primary screen, imaging, A549 dox-inducible miR-34, nuclei and caspase counts (AID 1347080); conditions: A549 miR-34 inducible, Hoechst nuclei count, 48 h
[4] = phospholipid biosynthesis inhibitors in animal cells, primary screen, cell-based, LOPAC library, screen 4 (AID 1347384; call rule not given here); conditions: phospholipid biosynthesis inhibition screen, at 10 µM
[5] = viability rescue of complex I mutant cybrids, primary screen, cell-based, galactose medium, ATP luminescence (AID 1645843;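 active = z-score of at least 1.8 in each of two replicates, scored against plate mean and spread of sample wells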;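 note: positive z means more ATP and so rescue of galactose-driven cybrid death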); conditions: complex I mutant cybrid cells, 72 h, stronger effect = higher value
[6] = survival rescue of mitochondrial mutant cells in low glucose, primary screen, MELAS cybrids, Rieske KO mouse fibroblasts, CellTiter-Glo (AID 1508586;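 active = mean z-score across replicates of 1.96 or higher in either the MELAS or the Rieske mutant cell line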;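 note: z relative to plate mean and SD of compound and empty wells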)
[7] = measured here: relative caspase fold change +Dox/-Dox
[8] = measured here: total cells with miR-34 induction, stronger effect = lower value
[9] = measured here: total cells without miR-34 induction
[10] = MELAS cybrid survival, CellTiter-Glo 48 h, stronger effect = higher value
[11] = Rieske KO mouse fibroblast survival, CellTiter-Glo 72 h
[12] = stronger effect = lower value, cell number ratio, induced over uninduced

Compound	inhibition [1]	fluorescence ratio (interference) [2]	fold change ([3]; stronger effect = lower value)	fold change [3, 7]	cell count [3, 8]	cell count [3, 9]	outcome [4]	z-score [5]	z-score [6, 10]	z-score [6, 11]	fold change [3, 12]
C[C@H](N)Cc1cccc(C(F)(F)F)c1	-3% (inactive)	1 (inactive)	0.951 (inactive)	1.01	10400	11000	inactive	0.04 (inactive)			
C[C@]12CC[C@@H]3[C@@H](CC[C@@]45O[C@@H]4C(O)=C(C#N)C[C@]35C)[C@@H]1CCC2O (stereo not given in full)			0.917 (inactive)	0.921	7740	8440			-0.378 (inactive)	0.316	
NC(CC(=O)N1CCn2c(nnc2C(F)(F)F)C1)Cc1cc(F)c(F)cc1F (stereo not given)				0.671	9670	10500			-0.323 (inactive)	0.499	0.922 (inactive)
Clc1ccc(C(Cn2ccnc2)OCc2ccc(Sc3ccccc3)cc2)c(Cl)c1 (stereo not given)				0.891	6850	8050			-0.265 (inactive)	0.16	0.851 (inactive)
CC(C)[C@@]12OC1C1O[C@]13[C@]1(OC1C[C@@H]1C4=C(CC[C@@]13C)C(=O)OC4)C2O (stereo not given in full)				0.482	1650	1670			1.17 (inactive)	-0.457	0.989 (inactive)
O=C1CCC[C@@H]2[C@@H]3CCCN4CCC[C@H](CN12)[C@@H]34				1.02	9040	9410			-0.296 (inactive)	0.336	0.961 (inactive)
CC(=O)O[C@@]12CO[C@@H]1CC(O)[C@@]1(C)C(=O)C(O)C3=C(C)C(O)C[C@@](O)(C(OC(=O)c4ccccc4)[C@H]21)C3(C)C (stereo not given in full)				0.634	6370	6370			-0.382 (inactive)	1.02	1 (inactive)
Cc1cc(C(=O)CN2CCCC2)c(C)n1-c1ccc(F)cc1			0.909 (inactive)	0.246	8040	8840			-0.384 (inactive)	0.483	
N=C(N)c1ccc(CS(=O)(=O)F)cc1	-2% (inactive)	1 (inactive)	1.04 (inactive)	1.07	11100	10700	inactive	0.445 (inactive)			
C[C@]12CCC(O)C[C@@H]1CC[C@@H]1[C@H]2CC[C@]2(C)C(=O)CC[C@@H]12 (stereo not given in full)			0.933 (inactive)	1.48	7540	8080			-0.116 (inactive)	-0.417	
O=C1C=CC[C@@H]2[C@@H]3CCCN4CCC[C@@H](CN12)[C@@H]34				0.733	9530	10400			-0.329 (inactive)	0.595	0.92 (inactive)
